Measured values taken from PubChem BioAssay (NCI).
About 83,000 compounds went through this panel and 20% of them were active in at least one assay; those are over-represented in the sample as a whole.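 Activity criterion: percent growth below 10, measured after cells in 96-well plates were exposed to a single compound concentration for 48 hours.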 Calls of active or inactive are those of the source.

Each compound was assayed on NCI-H23 lung (assay: NCI-60 one-dose screen, 48 h (100 = growth as untreated, 0 = no growth, -100 = all killed)). Conditions: 10 µM unless noted.

SMILES | growth
COc1c(F)ccc(C(=O)Nc2ccc3nc(NC(=O)C4CCCN(S(=O)(=O)c5cccc(C(F)(F)F)c5)C4)sc3c2)c1F (configuration not stated) | 96.9% (inactive)
Cc1ccc(S(=O)(=O)c2nc(S(=O)(=O)c3ccc(C)cc3)c(Cl)s2)cc1 | 36.8% (inactive)
COc1ccc2c(c1)c(-c1cc3nc(-c4cn(C)c5ncc(Br)cc45)cc(N)n3n1)cn2C | -36.8% (active)
COc1cccc(-c2nc(Nc3ccc(S(N)(=O)=O)cc3)c3ccccc3n2)c1 | 37.9% (inactive)
CCS(=O)(=O)N1CCCC(C(=O)Nc2nc3ccc(NC(=O)c4ccc(F)c(OC)c4F)cc3s2)C1 (configuration not stated) | 47.5% (inactive)
C=C1CCC2C3(C)COC(c4ccccc4)OC3CCC2(C)C1CC(Sc1ccccc1)C1=CCOC1=O (configuration not stated) | 44.2% (inactive)
Cc1cccc(-c2nc(Nc3cccc(S(N)(=O)=O)c3)c3ccccc3n2)c1 | 39.6% (inactive)
Brc1ccc(-c2n(Cc3ccc4ccccc4c3)c(-c3ccccc3)c(-c3ccccc3)[n+]2Cc2ccc3ccccc3c2)cc1 | -89.3% (active)
Cc1cc2nc3c([nH]c2cc1C)c1ccc(=O)cc1n3CCN(C)C | 38.8% (inactive)
N=C1N=C(SCc2nc3ccccc3[nH]2)NC(=O)/C1=C/c1ccc(Cl)cc1 | 98.8% (inactive)
COc1c(F)ccc(C(=O)Nc2ccc3nc(NC(=O)C4CCCN(S(=O)(=O)c5ccc(Br)c(F)c5)C4)sc3c2)c1F (configuration not stated) | 87.3% (inactive)
C=C1CC[C@@H]2[C@]3(C)COC(c4cn[nH]c4-c4ccc(Br)cc4)O[C@@H]3CC[C@@]2(C)[C@@H]1C/C=C1/C(=O)OCC1O (some centres not stated) | -86.1% (active)
